Source: PubChem (several laboratories)
Sampled rows, rich in hits. Any-hit rate of the full collection: about 1.4%.
MCL1 BIM primary: disrupts human MCL1 binding to BIM-BH3 peptide; Q07820; GST-MCL1 / FITC-Bim-BH3 fluorescence polarization; inhibition, % at 10.9 µM; 320,000 tested, 0.68% active;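 active = inhibition above the mean inhibition of all tested compounds plus 3 SD, set per campaign, cut at about 40% in these data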;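 also: 0% = DMSO wells and 100% = unlabeled Bim-BH3 peptide control; higher means more loss of mP so more displacement of Bim peptide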
MEX-5 binding: C. elegans MEX-5 TCR-2 RNA binding activity. Q9XUB2. MEX-5/FITC-TCR2 RNA binding, fluorescence polarization; active compounds read low. activity score (negative = inhibition of binding), % at 10 µM. 300,000 tested, 0.38% active. AID 1832;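 active = inhibition past about -25% in most replicates, and total fluorescence under double the plate's negative control median, limit read from the data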;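 also: 0% = DMSO and -100% = 5 µM competing unlabeled TCR2 RNA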
Bcl-xL primary: blocks human Bcl-xL binding to Bim BH3 peptide. Q07817. AID 2129. 320,000 tested, 0.7% active. GST-Bcl-xL / FITC-Bim BH3 peptide fluorescence polarization. inhibition, % at 10.9 µM;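 active = inhibition above the mean of all tested compounds plus 3 SD, cutoff set per campaign, cut at about 30% in these data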;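 also: 0% = DMSO wells and 100% = unlabeled Bim-BH3 peptide competitor; inhibitors lower millipolarization by displacing the labeled peptide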
GLD-1 RNA inh: GLD-1-TGE RNA interaction inhibition (C. elegans). Q17339. purified GLD-1 + fluorescein TGE RNA, fluorescence polarization. inhibition, % at 5.96 µM. 320,000 tested, 0.44% active. AID 2280;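 active = percent inhibition above a per-plate cutoff, the plate mean of test compounds plus 3 SD, cut at about 30% in these data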;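 also: 0% = DMSO wells with GLD-1 and probe and 100% = wells lacking GLD-1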
eLon inh: E. coli protease La inhibition; 360,000 tested, 0.42% active; P0A9M0; inhibition, % at 7.94 µM; AID 602123; purified E. coli Lon protease, fluorescence polarization; in the data active = inhibition above about 13%, passing the limit was not always enough;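 also: 0% = enzyme with probe and DMSO and 100% = no enzyme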
Target sequence (P0A9M0 whole entry, looked up): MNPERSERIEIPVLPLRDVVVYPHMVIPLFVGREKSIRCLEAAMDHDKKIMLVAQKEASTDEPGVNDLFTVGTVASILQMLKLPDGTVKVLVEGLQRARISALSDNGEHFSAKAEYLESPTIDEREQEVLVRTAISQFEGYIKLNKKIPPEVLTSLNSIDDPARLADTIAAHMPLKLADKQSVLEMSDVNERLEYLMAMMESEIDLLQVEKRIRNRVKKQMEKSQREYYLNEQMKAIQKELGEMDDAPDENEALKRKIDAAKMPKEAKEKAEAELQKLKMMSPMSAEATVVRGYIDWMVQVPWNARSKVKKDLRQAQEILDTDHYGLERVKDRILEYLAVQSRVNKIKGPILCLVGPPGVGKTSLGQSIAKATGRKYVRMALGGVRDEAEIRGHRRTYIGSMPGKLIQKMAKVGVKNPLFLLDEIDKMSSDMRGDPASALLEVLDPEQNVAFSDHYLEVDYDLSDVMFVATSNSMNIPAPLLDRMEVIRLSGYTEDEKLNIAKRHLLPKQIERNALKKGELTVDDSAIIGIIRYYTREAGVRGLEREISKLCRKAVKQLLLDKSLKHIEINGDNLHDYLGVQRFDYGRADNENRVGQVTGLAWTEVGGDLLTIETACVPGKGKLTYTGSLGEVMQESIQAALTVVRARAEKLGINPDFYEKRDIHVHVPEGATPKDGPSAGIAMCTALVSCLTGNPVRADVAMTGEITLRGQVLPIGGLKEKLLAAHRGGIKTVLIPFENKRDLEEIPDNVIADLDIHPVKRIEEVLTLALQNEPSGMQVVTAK
GLD1 RNA confirm: GLD-1 TGE RNA interaction inhibition, confirmation; AID 2459; inhibition, % at 5.96 µM; 550 tested, 10% active; shares compounds with GLD-1 RNA inh; GLD-1/FL-TGE RNA fluorescence polarization, biochemical;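 active = average inhibition across triplicates above the hit cutoff set in the primary screen, cut at about 32% in these data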;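 also: 0% = GLD-1 with RNA probe and DMSO and 100% = wells lacking GLD-1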
eLon confirm: E. coli Lon inhibition confirmation | shares compounds with eLon inh | purified E. coli Lon, fluorescence polarization | inhibition, % at 7.94 µM | 1,400 tested, 31% active; in the data active = inhibition above about 16%;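 also: 0% = enzyme with probe and DMSO and 100% = no enzyme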
* hit, by the source's call; . = no result given; + = active, no number.

SMILES	MCL1 BIM primary	MEX-5 binding	Bcl-xL primary	GLD-1 RNA inh	eLon inh	GLD1 RNA confirm	others
CC1CCCCN1Cc1c(O)ccc2c(=O)c(-c3ccccc3)coc12 (configuration not stated)	41*	1	36*	42*	1	-1
CCOC(=O)NC(=O)/C(C#N)=C\Nc1ccc(Cl)cc1Cl	0	-1	2	2	1	.
CC(NC(=O)NC(=O)c1cccc([N+](=O)[O-])c1)C1CC1 (configuration not stated)	.	2	.	.	7	.
CCCNC(=O)C1(C)CCCN(Cc2ccc3ccccc3c2)C1 (configuration not stated)	.	.	.	.	-5	.
CCc1[nH]nc2c1C1(CCN(C(=O)c3ccccc3)CC1)C(C#N)=C(N)O2	-1	-2	2	-4	-1	.
COc1c(OC2OC(C(=O)O)C(O)C(O)C2O)cc(O)c2c(=O)cc(-c3ccccc3)oc12 (configuration not stated)	8	-10	8	-1	-3	.
COc1cccc2c1C(=O)c1c(O)c3c(c(O)c1C2=O)C[C@@](O)(C(=O)CO)C[C@@H]3OC1CC(N)C(O)C(C)O1 (some centres not stated)	.	.	.	.	+	.	eLon confirm=+
CC1CCCCN1CCNC(=O)c1ccc2c(=O)n(Cc3ccc(Cl)cc3)c(=S)[nH]c2c1 (configuration not stated)	-6	-3	-10	-1	-25	.
CC(CCC(=O)NN)C1CCC2C3CCC4CC(O)CCC4(C)C3CCC12C (configuration not stated)	.	.	.	.	-1	.
CCc1c(C)sc(NC(=O)OC)c1C(=O)N1CCCCC1	41*	.	37*	33*	14	7
Cc1nccn1-c1ccc(C=O)cc1	17	-3	3	2	2	.
Cc1ccc(Cl)cc1NC(=O)c1ccccc1OCC(=O)Nc1ccc(Cl)cc1	9	1	6	-2	-6	.
O=[N+]([O-])c1c(Nc2ccccn2)cc(Cl)c2nonc12	-39	0	-9	43*	52*	3	eLon confirm=-8
Cc1cccc(-n2c(O)c(C=Nc3cccc(O)c3)c3ccccc3c2=O)n1	5	-1	6	5	-5	.
O=C(O)c1ccccc1C(=O)Nc1ccc(-c2csc(-c3ccccc3)n2)cc1	-4	-3	-1	94*	-1	-1
CCOC(=O)C1=C(O)c2ccccc2C(=O)/C1=C\c1ccc(C)cc1	43*	.	37*	57*	-10	-6
CC(=O)c1c(C)[nH]c(C(=O)OCC(=O)Nc2cc(Cl)ccc2[N+](=O)[O-])c1C	8	2	2	34*	7	7
O=C(c1cccs1)N(CC1CCCO1)c1nc(-c2ccccc2)cs1 (configuration not stated)	7	-1	4	3	17*	.	eLon confirm=17*
CCc1cccc(C)c1NC(=O)C1=C(C(=O)O)CCCC1	32	-1	29	39*	19*	7	eLon confirm=32*
O=C(NC(c1ccc(F)cc1)c1ccc2ccccc2n1)C1CCN(Cc2ccc3ccccc3n2)CC1 (configuration not stated)	.	.	.	.	-19	.
Cc1ccc(-c2nnn(CC(=O)N(c3ccc4c(c3)OCCO4)C(C(=O)NCC3CCCO3)c3ccc(F)cc3)n2)o1 (configuration not stated)	-2	1	3	5	-4	.
Cc1ccc(C2=Nc3ccccc3NC(C)(c3ccc(C)o3)C2)o1 (configuration not stated)	36	0	40*	44*	14	-2
Cc1ccc2nc(-c3ccsc3)c(NC3CCCC3)n2c1	5	-1	5	0	2	.
O=C1C=C(N2CCOCC2)c2ccccc2C1=O	0	-3	0	1	10	.
O=C(COC(=O)c1ccccc1C(=O)OCC(=O)NCCc1c[nH]c2ccccc12)NCCc1c[nH]c2ccccc12	-2	-2	3	-5	32*	.	eLon confirm=-5
SMILES	MCL1 BIM primary	MEX-5 binding	Bcl-xL primary	GLD-1 RNA inh	eLon inh	GLD1 RNA confirm	others
Nc1c(Cl)ncnc1N/N=C/c1ccc2ccccc2n1	15	.	17	32*	14	-6
Cc1cccc(N2CCN(C(=O)C3COc4ccccc4O3)CC2)c1C (configuration not stated)	0	0	0	100*	7	0
CCOC(=O)c1ccc(NC(=O)CSc2nnc(C)n2-c2ccccc2)cc1	11	-1	5	0	14*	.	eLon confirm=8
Cc1nn(C)c(C(=O)NN)c1Cl	-4	1	0	-2	-2	.
N#Cc1ccsc1NC(=O)CSc1nncs1	.	.	.	71*	28*	.	eLon confirm=31*
O=C(Nc1ccc2c(c1)OCCO2)c1ccccc1F	1	-2	7	3	-9	.
COc1cccc(/C=N/N2CCN(c3ccccc3OC)CC2)c1	1	-1	1	6	6	.
CC(=O)CSc1nc2ccccc2o1	5	2	1	8	0	.
Cc1ccc2c(c1)c1c(n2CC(O)CNC(C)(C)C)CCCC1 (configuration not stated)	.	.	.	.	16*	.	eLon confirm=10
COc1ccccc1C(=O)NCC(=O)NCC1(N2CCCCC2)CCCCC1	0	-2	-4	2	0	.
CC1Oc2ccccc2N(CC(=O)NCCN2CCOCC2)C1=O (configuration not stated)	49*	1	31*	37*	7	4
C/C(=C\C(=O)c1cccnc1)Nc1ccc(O)cc1	8	-2	7	31*	22*	-1	eLon confirm=8
C=CCn1c(CCNC(=O)c2cccs2)nnc1SCC(=O)c1ccc(Cl)cc1	-1	0	-2	86*	-1	8
Cc1ccccc1-c1nc2sc(C)c(C)c2c(=O)o1	-8	-2	8	3	-5	.
COC(=O)[C@H](CC(C)C)NC(=O)Cn1cnc2c(SC)nc(N)nc21	.	.	.	9	12*	.	eLon confirm=2
Cc1c(O)ccc2cc(S(=O)(=O)c3ccccc3)c(=O)oc12	37	-24	37*	34*	-7	49*
Clc1ccc(N=NN2CCOCC2)cc1	7	0	7	5	19*	.	eLon confirm=4
CC1=C(C(N)=O)S(=O)(=O)c2ccccc21	21	-9	20	38*	18*	24	eLon confirm=29*
COC(=O)c1c(C(=O)OC)c2ccccn2c1C(=O)c1ccccc1	-8	0	4	7	-5	.
